For four compounds, outcome and AC50 results are on record in PubChem BioAssay (EPA / NIEHS).

Activity calls are given as the source filed them. How the source made its calls: active means hit-call score of the fitted dose curve at least 0.9, where 1 is the maximum; inactive means score below 0.9.

Holding throughout (conditions): mRNA level, 48 h; actives raise or lower the signal
Read-out in assay [1]: CYP2E1 (gene 1571)
Briefly: LTEA_HepaRG_CYP2E1: Life Technologies and Expression Analysis (LTEA) Assay for CYP2E1 using HepaRG (AID 2283485). The method in brief:
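CYP2E1 transcript was measured by TaqMan qRT-PCR in human HepaRG cultures after 48 h chemical exposure (top 100 uM, half-log steps, 0.5% DMSO vehicle). Housekeeping-gene normalization; gain or loss fitted relative to DMSO baseline.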

Read-out in assay [2]: Cytochrome P450 3A4 (Homo sapiens) (UniProt P08684)
As to the kind of experiment: LTEA_HepaRG_CYP3A4: Life Technologies and Expression Analysis (LTEA) Assay for CYP3A4 using HepaRG (AID 2283487). Summed up: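 HepaRG, 48 h exposure, 8-pt CRC from 100 uM (half-log), 0.5% DMSO, duplicates; serum-free induction medium. Readout: CYP3A4 mRNA, qRT-PCR, ACTB/GAPDH/POLR2A normalization. Bidirectional fit vs DMSO.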

Read-out in assay [3]: Ezrin (EZR), EZR (gene 7430)
As to the kind of experiment: LTEA_HepaRG_EZR: Life Technologies and Expression Analysis (LTEA) Assay for Ezrin (EZR) using HepaRG (AID 2283491). Summed up:
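Read-out is EZR transcript level by qRT-PCR, normalized to three housekeeping genes and fitted bidirectionally against the DMSO control. Human HepaRG cells received test chemicals for 48 h at eight half-log concentrations up to 100 uM in 0.5% DMSO.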

Read-out in assay [4]: Cytochrome P450 3A7 (Homo sapiens) (UniProt P24462)
As to the kind of experiment: LTEA_HepaRG_CYP3A7: Life Technologies and Expression Analysis (LTEA) Assay for CYP3A7 using HepaRG (AID 2283492). The method in brief:
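qRT-PCR of CYP3A7 in HepaRG lysates after 48 h treatment; concentration-response (8 points, max 100 uM) analysed bidirectionally relative to 0.5% DMSO controls.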

Read-out in assay [5]: CYP3A5 (gene 1577)
Briefly: LTEA_HepaRG_CYP3A5: Life Technologies and Expression Analysis (LTEA) Assay for CYP3A5 using HepaRG (AID 2283493). Summed up:
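qRT-PCR read-out: CYP3A5 transcript in HepaRG lysates, housekeeping-normalized (ACTB/GAPDH/POLR2A), fitted bidirectionally against 0.5% DMSO baseline. Exposure 48 h, eight half-log concentrations up to 100 uM, duplicates.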

Read-out in assay [6]: Fatty Acid-Binding Protein 1 (FABP1), FABP1 (gene 2168)
As to the kind of experiment: LTEA_HepaRG_FABP1: Life Technologies and Expression Analysis (LTEA) Assay for Fatty Acid-Binding Protein 1 (FABP1) using HepaRG (AID 2283494). The method in brief:
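qRT-PCR readout of FABP1 transcript (normalized to three housekeeping genes) after 48 h chemical exposure of HepaRG cells; eight concentrations, half-log steps, max 100 uM, 0.5% DMSO vehicle; gain or loss fitted relative to DMSO baseline.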

Read-out in assay [7]: Cytochrome P450 4A22 (Homo sapiens) (UniProt Q5TCH4)
As to the kind of experiment: LTEA_HepaRG_CYP4A22: Life Technologies and Expression Analysis (LTEA) Assay for Cytochrome P450 4A22 (CYP4A22) using HepaRG (AID 2283495). The method in brief:
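Concentration-response (8 points, max 100 uM, 0.5% DMSO) in human HepaRG liver cells after 48 h exposure. CYP4A22 mRNA by TaqMan qRT-PCR with housekeeping-gene normalization.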

Read-out in assay [8]: Cytochrome P450 7A1 (Homo sapiens) (UniProt P22680)
As to the kind of experiment: LTEA_HepaRG_CYP7A1: Life Technologies and Expression Analysis (LTEA) Assay for Cytochrome P450 7A1 (CYP7A1) using HepaRG (AID 2283496). Summed up:
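Using 0.5% DMSO as vehicle and baseline, chemicals were tested in duplicate over an 8-point range from 100 uM on HepaRG cells for 48 h; qRT-PCR signals were normalised to ACTB, GAPDH and POLR2A.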

Read-out in assay [9]: Glutathione S-Transferase (GSTA2), GSTA2 (gene 2939)
Briefly: LTEA_HepaRG_GSTA2: Life Technologies and Expression Analysis (LTEA) Assay for Glutathione S-Transferase (GSTA2) using HepaRG (AID 2283497). Summed up: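 qRT-PCR readout of GSTA2 transcript, normalized to three housekeeping genes, fitted bidirectionally against 0.5% DMSO baseline. Differentiated HepaRG cells received compound for 48 h at 8 concentrations (top 100 uM, half-log steps).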

Read-out in assay [10]: Glutamate-cysteine ligase catalytic (GCLC), GCLC (gene 2729)
Briefly: LTEA_HepaRG_GCLC: Life Technologies and Expression Analysis (LTEA) Assay for Glutamate-cysteine ligase catalytic (GCLC) using HepaRG (AID 2283498). The method in brief:
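HepaRG, 48 h exposure, 8-pt half-log series from 100 uM, 0.5% DMSO vehicle; TaqMan qRT-PCR for GCLC mRNA, housekeeping-normalized; bidirectional curve fit vs DMSO baseline.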

Read-out in assay [11]: growth arrest and DNA damage 45 (GADD45G), GADD45G (gene 10912)
Briefly: LTEA_HepaRG_GADD45G: Life Technologies and Expression Analysis (LTEA) Assay for growth arrest and DNA damage 45 (GADD45G) using HepaRG (AID 2283499). The method in brief: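 Concentration-response in HepaRG: 48 h dosing, 0.5% DMSO, highest level 100 uM. GADD45G expression by qRT-PCR, normalised to endogenous controls; bidirectional fit to DMSO.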

Read-out in assay [12]: Glutamate-cysteine ligase regulatory (GCLM), GCLM (gene 2730)
Briefly: LTEA_HepaRG_GCLM: Life Technologies and Expression Analysis (LTEA) Assay for Glutamate-cysteine ligase regulatory (GCLM) using HepaRG (AID 2283500). Summed up: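 HepaRG, 48 h dosing, 100 uM top, half-log x8, 0.5% DMSO vehicle. Readout: GCLM mRNA by TaqMan qRT-PCR, housekeeping-normalized (ACTB/GAPDH/POLR2A). Curves fit bidirectionally vs DMSO baseline.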

Read-out in assay [13]: Heat shock 70 kDa protein 1 (HSPA1A), gene 3303
Briefly: LTEA_HepaRG_HSPA1A: Life Technologies and Expression Analysis (LTEA) Assay for Heat shock 70 kDa protein 1 (HSPA1A) using HepaRG (AID 2283502). The method in brief: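 HepaRG, 48 h exposure, 8-pt half-log CRC from 100 uM in 0.5% DMSO, duplicates. Readout: TaqMan qRT-PCR of HSPA1A mRNA, housekeeping-normalized (ACTB/GAPDH/POLR2A). Bidirectional fit vs 0.5% DMSO baseline.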

Read-out in assay [14]: Hypoxia-inducible factor 1-alpha (Homo sapiens) (UniProt Q16665)
Briefly: LTEA_HepaRG_HIF1A: Life Technologies and Expression Analysis (LTEA) Assay for Hypoxia-inducible factor 1 (HIF1A) Trancription factor using HepaRG (AID 2283503). Summed up: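 Gain- or loss-of-signal HIF1A mRNA changes are fitted against a DMSO baseline. HepaRG cultures receive eight concentrations, highest 100 uM, for 48 h in serum-free induction medium with 0.5% DMSO.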

Read-out in assay [15]: 3-Hydroxy-3-Methylglutaryl-CoA Synthase 2 (HMGCS2), HMGCS2 (gene 3158)
As to the kind of experiment: LTEA_HepaRG_HMGCS2: Life Technologies and Expression Analysis (LTEA) Assay for 3-Hydroxy-3-Methylglutaryl-CoA Synthase 2 (HMGCS2) using HepaRG (AID 2283504). Summed up:
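This steatosis marker was read as HMGCS2 mRNA change in HepaRG cells treated 48 h with up to 100 uM chemical. Normalisation used housekeeping genes; activity in either direction was fitted relative to 0.5% DMSO vehicle.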

Read-out in assay [16]: Early growth response protein 1 (EGR1) transcription factor, EGR1 (gene 1958)
As to the kind of experiment: LTEA_HepaRG_EGR1: Life Technologies and Expression Analysis (LTEA) Assay for Early growth response protein 1 (EGR1) transcription factor using HepaRG (AID 2283490). Summed up:
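HepaRG, 48 h exposure, 8-pt half-log series from 100 uM, 0.5% DMSO vehicle; EGR1 transcript by TaqMan qRT-PCR (Fluidigm array), housekeeping-normalized; bidirectional fit relative to DMSO baseline.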

Read-out in assay [17]: Glutathione S-transferase M3 (GSTM3), GSTM3 (gene 2947)
Briefly: LTEA_HepaRG_GSTM3: Life Technologies and Expression Analysis (LTEA) Assay for Glutathione S-transferase M3 (GSTM3) using HepaRG (AID 2283501). Summed up: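 Expression of GSTM3 is determined by qRT-PCR in human liver HepaRG cells treated 48 h with an 8-point half-log range from 100 uM in 0.5% DMSO.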

Sequence of Cytochrome P450 3A4 (Homo sapiens) (P08684 whole entry, looked up): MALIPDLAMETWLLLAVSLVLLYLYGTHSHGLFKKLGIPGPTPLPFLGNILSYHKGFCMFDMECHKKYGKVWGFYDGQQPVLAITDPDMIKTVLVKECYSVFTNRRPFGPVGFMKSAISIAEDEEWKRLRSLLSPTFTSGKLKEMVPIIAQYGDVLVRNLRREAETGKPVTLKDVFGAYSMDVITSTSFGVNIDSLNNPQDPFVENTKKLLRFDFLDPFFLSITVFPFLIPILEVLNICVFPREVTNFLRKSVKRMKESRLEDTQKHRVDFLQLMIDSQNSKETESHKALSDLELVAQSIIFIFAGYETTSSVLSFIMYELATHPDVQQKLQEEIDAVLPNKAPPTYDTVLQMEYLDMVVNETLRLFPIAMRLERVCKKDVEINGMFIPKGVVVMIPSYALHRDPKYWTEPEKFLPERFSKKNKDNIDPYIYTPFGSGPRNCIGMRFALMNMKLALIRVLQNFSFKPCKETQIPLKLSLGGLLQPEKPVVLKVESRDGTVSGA
Sequence of Hypoxia-inducible factor 1-alpha (Homo sapiens) (Q16665 whole entry, looked up): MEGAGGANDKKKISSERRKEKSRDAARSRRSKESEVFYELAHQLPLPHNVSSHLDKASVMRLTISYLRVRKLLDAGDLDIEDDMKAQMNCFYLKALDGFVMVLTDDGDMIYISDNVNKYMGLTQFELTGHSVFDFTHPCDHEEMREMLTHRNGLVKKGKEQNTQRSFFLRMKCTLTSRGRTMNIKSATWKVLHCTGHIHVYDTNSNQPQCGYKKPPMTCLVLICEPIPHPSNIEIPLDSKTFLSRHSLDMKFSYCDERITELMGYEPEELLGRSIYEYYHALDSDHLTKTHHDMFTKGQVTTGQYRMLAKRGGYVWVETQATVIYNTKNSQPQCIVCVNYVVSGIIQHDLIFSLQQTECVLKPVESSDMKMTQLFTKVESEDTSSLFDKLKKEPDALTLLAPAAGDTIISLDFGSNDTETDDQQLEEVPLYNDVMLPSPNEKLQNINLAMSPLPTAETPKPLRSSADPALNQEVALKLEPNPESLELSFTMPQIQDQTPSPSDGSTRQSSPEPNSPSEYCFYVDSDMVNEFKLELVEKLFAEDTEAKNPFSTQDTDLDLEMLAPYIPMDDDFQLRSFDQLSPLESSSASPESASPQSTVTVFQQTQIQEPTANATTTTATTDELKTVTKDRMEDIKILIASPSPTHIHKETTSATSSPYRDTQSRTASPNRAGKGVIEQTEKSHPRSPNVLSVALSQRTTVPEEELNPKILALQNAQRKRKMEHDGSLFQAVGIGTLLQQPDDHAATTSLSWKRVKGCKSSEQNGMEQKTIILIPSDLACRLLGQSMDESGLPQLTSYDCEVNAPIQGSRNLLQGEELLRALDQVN
Sequence of Cytochrome P450 3A7 (Homo sapiens) (P24462 whole entry, looked up): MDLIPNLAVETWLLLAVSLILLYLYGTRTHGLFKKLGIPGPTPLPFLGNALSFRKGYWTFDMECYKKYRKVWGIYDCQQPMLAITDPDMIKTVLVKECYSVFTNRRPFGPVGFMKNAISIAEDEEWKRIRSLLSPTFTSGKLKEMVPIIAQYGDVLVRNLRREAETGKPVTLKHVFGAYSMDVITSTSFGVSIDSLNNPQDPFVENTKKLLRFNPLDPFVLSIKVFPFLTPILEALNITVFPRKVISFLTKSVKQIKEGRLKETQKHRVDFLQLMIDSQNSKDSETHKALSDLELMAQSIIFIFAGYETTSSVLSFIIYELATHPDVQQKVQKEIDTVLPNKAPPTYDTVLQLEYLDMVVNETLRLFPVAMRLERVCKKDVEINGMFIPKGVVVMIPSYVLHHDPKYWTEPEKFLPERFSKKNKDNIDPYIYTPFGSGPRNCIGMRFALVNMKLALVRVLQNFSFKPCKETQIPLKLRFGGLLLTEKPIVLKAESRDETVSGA

On to `CCCCCCCCCC[N+](C)(C)CCCCCCCCCC`, for which the call in assay [1], in assay [4], in [5], in assay [6], in assay [8] and in [12] was inactive. For the same compound, in assay [13], the compound was called inactive. For the same compound, the AC50 in [2] was 63.1 µM (active); in [3], 80.9 µM (active); in assay [7] it was 25.5 µM (active); in assay [9] it was 74.5 µM (active); in assay [10] it was 83.7 µM (active); in [11] it was 83.7 µM (active). Moreover, the AC50 is 82.7 µM (active) in [14] and 77.4 µM (active) in assay [15].
Consider `CCSC(=O)N(CC)C1CCCCC1`, for which the outcome in assay [1], in assay [16], in assay [3], in assay [4], in assay [5] and in assay [6] was inactive. The call in [9], in [10], in assay [12], in assay [17], in assay [13] and in [14] was inactive. Also, the compound was called inactive in assay [15].
On to `CCNc1nc(NC(C)C)nc(SC)n1`, for which the AC50 in [1] was 29.1 µM (active); in [2], 2.44 µM (active); in [6] it was 28.3 µM (active); in assay [8] it was 35.5 µM (active); in assay [11], 63.9 µM (active); in assay [15] it was 50 µM (active). The compound was called inactive in assay [3], in [4], in assay [5], in assay [7], in [9] and in [10]. For the same compound, the compound was classed as inactive in [12], in assay [13] and in assay [14].
As for `CC#Cc1cc(C)nc(Nc2ccccc2)n1`, the AC50 in [1] was 13.6 µM (active); in [2] it was 28.2 µM (active); in [4], 41.6 µM (active); in assay [5] it was 15.6 µM (active); in assay [6], 13.7 µM (active); in assay [8], 13.8 µM (active). Also, the AC50 in assay [9] was 28 µM (active); in assay [10], 32.8 µM (active); in [12], 50 µM (active); in assay [17] it was 14.5 µM (active); in assay [15] it was 32.5 µM (active). The compound was called inactive in assay [3], in assay [11], in assay [13] and in assay [14].
